Results published in PubChem BioAssay AID504753 (Sanford-Burnham Center for Chemical Genomics, 2011).
The whole screen tested about 2,400 compounds, of which about 820 (34%) were called active.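 Rule for the calls: active = inhibition of at least 50% at 20 µM in any single replicate; inactive = the rest.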 A selection follows.

The compounds below were run on glucose-6-phosphate dehydrogenase-6-phosphogluconolactonase (PfGluPho), Plasmodium falciparum 3D7 (assay: PfG6PD inhibitors, hit retest, confirmation, biochemical, fluorescence intensity, single concentration (AID 504753;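 note: 0% = DMSO with substrate and 100% = DMSO lacking glucose-6-phosphate substrate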)). Conditions: recombinant PfGluPho, NADPH-diaphorase-resazurin fluorescence; at 20 µM; active compounds read high.

SMILES	inhibition
COC(=O)N(c1ccc(OC)cc1)P1(=S)OCCC(C)O1 (stereo not given)	34.3% (inactive)
Cc1cc(C)c2c(c1)NP(=S)(c1ccccc1)N2 (stereo not given)	-21% (inactive)
COc1cccc(-c2nc3ccc(N4CCN(C)CC4)cc3[nH]2)c1	13.5% (inactive)
O=C(CSC1c2ccccc2-c2ccccc21)N/N=C/c1ccccc1	35.3% (inactive)
O=C1NC(=O)N(c2ccccc2)C(=O)/C1=C/c1ccc([N+](=O)[O-])s1	64.4% (active)
